Inconclusive results are not listed. Calls of active or inactive are those of the source.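 The calls were made as follows, unless noted: active = response below a set limit, under 55% cells CD8-positive and vesicle-bound, and CD8 cells' 90th-percentile brightness under 279; inactive = the rest.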
Experiments:
[1] = yeast TOR pathway RPL19A-GFP modulators, primary screen, cell-based, S. cerevisiae, multiplex flow cytometry (AID 1862; in the data active = percent of DMSO control GFP below about 86%;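 also: lower values mimic rapamycin by blocking the RPL19A rise seen in DMSO cells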); conditions: S. cerevisiae RPL19A-GFP strain, flow cytometry fluorescence, 3 h; at 10 µM; stronger effect = lower value
[2] = modulators of MEP2-GFP levels in yeast, primary screen, S. cerevisiae, multiplex flow cytometry (AID 1867;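 active = GFP response, as percent of the DMSO control, above the screen-wide mean plus 3 SD, about 139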;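 also: median GFP channel fluorescence of barcode-gated MEP2-GFP cells measured by flow cytometry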); conditions: S. cerevisiae MEP2-GFP strain, 3 h, at 10 µM, stronger effect = higher value, 100% means same as DMSO wells
[3] = modulators of CIT2-GFP expression in yeast, primary screen, S. cerevisiae, GFP fusion, multiplex flow cytometry (AID 1870;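 active = percent response above a set limit, the screen-wide mean plus 3 SD, cut at about 130% in these data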;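 also: barcoded CIT2-GFP strain pooled with four other GFP strains with rapamycin as positive control; median GFP fluorescence per well over plate mean of DMSO wells so 100% = DMSO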); conditions: 3 h, at 10 µM, stronger effect = higher value
[4] = modulators of LAP4-GFP expression in yeast, primary screen, S. cerevisiae, multiplex flow cytometry (AID 1873;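 active = GFP signal, as percent of the solvent control, above the screen mean plus 3 SD, about 149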); conditions: 3 h, at 10 µM, stronger effect = higher value
[5] = modulators of AGP1-GFP expression in yeast TOR pathway, primary screen, cell-based, multiplex flow cytometry, S. cerevisiae (AID 1887;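 active = GFP signal above the screen-wide mean plus 3 SD, that is over about 124.5% of the solvent control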;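 also: AGP1-GFP fusion strain of S. cerevisiae within a five-strain barcoded multiplex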); conditions: 3 h, at 10 µM, stronger effect = higher value
[6] = inhibitors of CD8+ T cell-vesicle binding, pilot screen, LFA-1/ICAM-1 modulator project, MLPCN validation set, flow cytometry (AID 2523); conditions: 2C mouse CD8+ T cells, at 7 µM, stronger effect = lower value; double positive events: measured here: CD8+/vesicle+ event percentage;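 as to vesicle binding response: mean PE anti-B7-1 fluorescence of CD8+ cells relative to row control; 100% = QL9-loaded vesicles with DMSO vehicle in the same plate row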
[7] = target: Integrin beta-1 (Homo sapiens) + Integrin alpha-4 (Homo sapiens) (UniProt P13612+P05556); experiment: inhibition of HUTS-21 binding to VLA-4, pilot screen, VLA-4 allosteric modulator project, U937 cells, HUTS-21 mAb, flow cytometry, validation set (AID 2674;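 active = inhibition above 50%, about 3 SD of the validation set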;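 also: antibody binding induced by the VLA-4 ligand LDV present at three times its Kd; 0% = LDV ligand with antibody and no compound and 100% = antibody without LDV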); conditions: HUTS-21 LIBS mAb binding, at 6.7 µM, stronger effect = higher value, binding induced by LDV ligand
[8] = superoxide lowering in aged yeast cells, pilot screen, validation compound set (AID 2706;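 active = superoxide response below 65% of plate, a cut near 3 SD across the whole screen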;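 also: yeast exposed to compound for one week at 30 degrees C before staining; 100% = mean of all compound wells on the same plate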); conditions: S. cerevisiae aging, superoxide DHE fluorescence; at 10 µM; stronger effect = lower value
[9] = target: Beta-adrenergic receptor kinase 1 (Homo sapiens) (UniProt P25098); experiment: GRK2 binders displacing RNA aptamer, biochemical, validation, human GRK2, bead flow cytometry (AID 488806;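 active = aptamer binding inhibition above 30%, about 3 SD of noise from non-fluorescent compounds; inactive = inhibition at or below 30%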); conditions: bead-bound GRK2, FAM-aptamer displacement, at 10 µM, stronger effect = higher value
[10] = target: Beta-2 adrenergic receptor (Homo sapiens) (UniProt P07550); experiment: beta2AR agonists driving receptor internalization, pilot screen, cell-based, FAP fluorogen, flow cytometry, validation set (AID 504459;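 active = percent response above 42, roughly 3 SD of non-fluorescent test compounds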;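 also: agonist-driven loss of surface beta2AR via internalization measured by FAP dye flow cytometry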); conditions: Am2.2-beta2AR cells, FAP surface receptor flow cytometry; at 10 µM; stronger effect = higher value
[11] = target: AP-2 complex subunit beta (Homo sapiens) (UniProt P63010); experiment: inhibitors of arrestin peptide binding to AP2, pilot screen, biochemical, validation set, GST-AP2 beads, flow cytometry (AID 504541;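 active = inhibition above 54%, about 3 SD of non-fluorescent compounds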;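 also: AP2 carries R879A mutation and is captured from E. coli lysate; bead-bound FITC arrestin peptide fluorescence measuring arrestin peptide binding to AP2; 0% = DMSO wells and 100% = excess unlabeled arrestin peptide control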); conditions: FITC arrestin peptide, at 10 µM, stronger effect = higher value, AP2 beta2 appendage fragment, R879A mutant
[12] = yeast V-ATPase proton transport modulators, S. cerevisiae, pHLuorin, HTS validation (AID 504600; in the data active = response above about 15%;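 also: plate controls were DMSO for no effect and reference compound for full effect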); conditions: S. cerevisiae pHLuorin cytosolic pH, at 10 µM, stronger effect = higher value
[13] = tested on: anti-desmoglein-3 scFv antibody binding to human DSG3; experiment: inhibitors of anti-DSG3 scFv binding to DSG3, pilot screen, biochemical, validation compound set, bead-based, flow cytometry (AID 588368;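 active = binding below the plate cutoff, the plate median minus 3 SD, with a reading above zero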;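 also: signal is the median channel fluorescence of bead-bound GFP antibody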); conditions: Protein G beads, DSG3-Fc, scFv-GFP binding, at 10 µM, stronger effect = lower value
[14] = inhibitors of fungal efflux pumps CDR1, CDR2, MDR1, pilot screen, validation compound set, multiplex, phenotypic (AID 588506;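 active = efflux inhibition above 0.42, the validation set average plus 4 SD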;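 also: Nile Red retained in cells so higher fluorescence means more efflux inhibition; 0 = negative control wells and 1 = enniatin B 25 µM full block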); conditions: S. cerevisiae pump-expressing triplex, Nile Red efflux flow cytometry; at 10 µM; stronger effect = higher value; the pumps come from Candida albicans
[15] = target: ATP-binding cassette sub-family B member 6 (Homo sapiens) (UniProt Q9NP58); experiment: ABCB6 transporter inhibitors, pilot screen, K562-ABCB6 cells, flow cytometry, validation set (AID 588550;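 active = inhibition above the screen-wide mean plus 3 SD, about 51%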;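 also: 0% = DMSO wells and 100% = benzethonium chloride 70 µM positive control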); conditions: K562-ABCB6 porphyrin accumulation, 1 h, at 10 µM, stronger effect = higher value
[16] = promoters of myeloid differentiation in arrested cells, primary screen, cell-based, GFP/MAC1 double positive, flow cytometry, validation set (AID 588685;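 active = differentiation response of at least 50%, scaled between solvent and reference control, from cells with both markers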;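 also: compound exposure lasts four days before antibody staining and flow analysis; 0% = DMSO wells and 100% = 5 µM fulvestrant positive control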); conditions: ER-HoxA9 marrow cells, stronger effect = higher value, normalized: vehicle 0, fulvestrant 100

Beta-2 adrenergic receptor (Homo sapiens), sequence (P07550 whole entry, looked up): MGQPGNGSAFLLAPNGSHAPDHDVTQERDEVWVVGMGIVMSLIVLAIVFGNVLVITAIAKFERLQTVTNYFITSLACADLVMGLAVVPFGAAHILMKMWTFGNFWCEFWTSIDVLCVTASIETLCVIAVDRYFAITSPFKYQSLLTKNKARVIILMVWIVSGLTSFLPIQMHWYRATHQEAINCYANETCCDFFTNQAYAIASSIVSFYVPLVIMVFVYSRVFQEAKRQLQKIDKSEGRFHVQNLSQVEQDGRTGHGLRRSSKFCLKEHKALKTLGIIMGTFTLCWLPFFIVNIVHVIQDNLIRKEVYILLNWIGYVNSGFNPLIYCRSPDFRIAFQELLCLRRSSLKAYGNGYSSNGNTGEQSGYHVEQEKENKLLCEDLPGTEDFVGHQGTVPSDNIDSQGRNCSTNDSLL
ATP-binding cassette sub-family B member 6 (Homo sapiens), sequence (Q9NP58 whole entry, looked up): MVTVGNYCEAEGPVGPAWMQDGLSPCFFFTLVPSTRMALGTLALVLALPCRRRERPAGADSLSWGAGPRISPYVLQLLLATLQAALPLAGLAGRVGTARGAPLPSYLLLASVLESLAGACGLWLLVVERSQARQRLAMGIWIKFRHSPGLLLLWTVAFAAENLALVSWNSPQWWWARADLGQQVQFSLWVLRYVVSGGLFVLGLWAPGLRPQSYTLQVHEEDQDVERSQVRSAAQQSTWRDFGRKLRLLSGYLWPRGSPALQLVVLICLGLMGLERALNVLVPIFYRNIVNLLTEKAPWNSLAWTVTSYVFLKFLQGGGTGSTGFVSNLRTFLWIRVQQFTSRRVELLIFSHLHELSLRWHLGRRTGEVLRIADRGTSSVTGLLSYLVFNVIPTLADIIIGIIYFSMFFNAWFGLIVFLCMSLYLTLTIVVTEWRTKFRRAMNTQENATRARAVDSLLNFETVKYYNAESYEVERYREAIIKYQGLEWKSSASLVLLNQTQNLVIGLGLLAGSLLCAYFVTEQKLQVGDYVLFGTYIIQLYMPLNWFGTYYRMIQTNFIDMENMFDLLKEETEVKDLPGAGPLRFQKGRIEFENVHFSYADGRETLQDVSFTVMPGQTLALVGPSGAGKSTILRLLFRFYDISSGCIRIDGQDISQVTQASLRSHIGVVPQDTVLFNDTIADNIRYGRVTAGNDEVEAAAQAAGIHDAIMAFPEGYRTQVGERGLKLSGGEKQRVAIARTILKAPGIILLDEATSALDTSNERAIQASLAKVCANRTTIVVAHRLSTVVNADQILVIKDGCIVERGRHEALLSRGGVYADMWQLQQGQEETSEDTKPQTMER
Beta-adrenergic receptor kinase 1 (Homo sapiens), sequence (P25098 whole entry, looked up): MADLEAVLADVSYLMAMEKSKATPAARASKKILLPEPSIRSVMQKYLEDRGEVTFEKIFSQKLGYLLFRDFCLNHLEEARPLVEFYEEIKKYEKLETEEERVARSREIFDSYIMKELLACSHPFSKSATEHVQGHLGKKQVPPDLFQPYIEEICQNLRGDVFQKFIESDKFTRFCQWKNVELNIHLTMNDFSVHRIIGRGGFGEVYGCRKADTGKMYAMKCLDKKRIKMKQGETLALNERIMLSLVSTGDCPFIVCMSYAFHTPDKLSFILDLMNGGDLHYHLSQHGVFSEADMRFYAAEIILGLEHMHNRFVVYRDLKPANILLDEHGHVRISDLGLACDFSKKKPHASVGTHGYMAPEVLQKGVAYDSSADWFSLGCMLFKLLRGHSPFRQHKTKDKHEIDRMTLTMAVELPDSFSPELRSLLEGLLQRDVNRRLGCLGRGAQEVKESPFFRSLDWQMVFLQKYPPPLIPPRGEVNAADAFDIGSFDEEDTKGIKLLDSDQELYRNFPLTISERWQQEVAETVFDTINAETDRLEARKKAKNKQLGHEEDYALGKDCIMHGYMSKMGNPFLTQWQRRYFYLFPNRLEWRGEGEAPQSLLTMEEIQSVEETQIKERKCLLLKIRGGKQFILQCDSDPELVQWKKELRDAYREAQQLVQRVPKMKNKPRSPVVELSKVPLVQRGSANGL
Integrin beta-1 (Homo sapiens) + Integrin alpha-4 (Homo sapiens), sequence (P05556 whole entry, looked up): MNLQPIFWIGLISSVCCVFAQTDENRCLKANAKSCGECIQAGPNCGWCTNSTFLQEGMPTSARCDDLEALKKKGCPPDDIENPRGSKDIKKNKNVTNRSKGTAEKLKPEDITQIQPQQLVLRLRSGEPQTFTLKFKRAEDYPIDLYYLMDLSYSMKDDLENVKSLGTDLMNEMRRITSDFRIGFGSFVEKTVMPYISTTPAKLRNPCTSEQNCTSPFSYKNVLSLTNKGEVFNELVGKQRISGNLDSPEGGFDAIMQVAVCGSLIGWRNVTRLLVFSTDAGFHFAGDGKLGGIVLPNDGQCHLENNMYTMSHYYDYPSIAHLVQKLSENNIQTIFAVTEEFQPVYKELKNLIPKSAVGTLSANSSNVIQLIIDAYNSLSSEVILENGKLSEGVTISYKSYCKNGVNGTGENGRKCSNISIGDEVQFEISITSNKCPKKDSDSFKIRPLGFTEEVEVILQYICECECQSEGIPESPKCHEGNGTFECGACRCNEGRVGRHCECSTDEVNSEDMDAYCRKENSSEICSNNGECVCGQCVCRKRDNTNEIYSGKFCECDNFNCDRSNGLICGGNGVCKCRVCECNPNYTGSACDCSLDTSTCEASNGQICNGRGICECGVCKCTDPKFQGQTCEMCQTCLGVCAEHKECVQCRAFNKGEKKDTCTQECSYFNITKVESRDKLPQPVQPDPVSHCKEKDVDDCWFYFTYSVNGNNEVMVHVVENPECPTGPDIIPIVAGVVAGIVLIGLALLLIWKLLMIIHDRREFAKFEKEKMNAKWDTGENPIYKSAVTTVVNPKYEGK
Integrin beta-1 (Homo sapiens) + Integrin alpha-4 (Homo sapiens), sequence (P13612 whole entry, looked up): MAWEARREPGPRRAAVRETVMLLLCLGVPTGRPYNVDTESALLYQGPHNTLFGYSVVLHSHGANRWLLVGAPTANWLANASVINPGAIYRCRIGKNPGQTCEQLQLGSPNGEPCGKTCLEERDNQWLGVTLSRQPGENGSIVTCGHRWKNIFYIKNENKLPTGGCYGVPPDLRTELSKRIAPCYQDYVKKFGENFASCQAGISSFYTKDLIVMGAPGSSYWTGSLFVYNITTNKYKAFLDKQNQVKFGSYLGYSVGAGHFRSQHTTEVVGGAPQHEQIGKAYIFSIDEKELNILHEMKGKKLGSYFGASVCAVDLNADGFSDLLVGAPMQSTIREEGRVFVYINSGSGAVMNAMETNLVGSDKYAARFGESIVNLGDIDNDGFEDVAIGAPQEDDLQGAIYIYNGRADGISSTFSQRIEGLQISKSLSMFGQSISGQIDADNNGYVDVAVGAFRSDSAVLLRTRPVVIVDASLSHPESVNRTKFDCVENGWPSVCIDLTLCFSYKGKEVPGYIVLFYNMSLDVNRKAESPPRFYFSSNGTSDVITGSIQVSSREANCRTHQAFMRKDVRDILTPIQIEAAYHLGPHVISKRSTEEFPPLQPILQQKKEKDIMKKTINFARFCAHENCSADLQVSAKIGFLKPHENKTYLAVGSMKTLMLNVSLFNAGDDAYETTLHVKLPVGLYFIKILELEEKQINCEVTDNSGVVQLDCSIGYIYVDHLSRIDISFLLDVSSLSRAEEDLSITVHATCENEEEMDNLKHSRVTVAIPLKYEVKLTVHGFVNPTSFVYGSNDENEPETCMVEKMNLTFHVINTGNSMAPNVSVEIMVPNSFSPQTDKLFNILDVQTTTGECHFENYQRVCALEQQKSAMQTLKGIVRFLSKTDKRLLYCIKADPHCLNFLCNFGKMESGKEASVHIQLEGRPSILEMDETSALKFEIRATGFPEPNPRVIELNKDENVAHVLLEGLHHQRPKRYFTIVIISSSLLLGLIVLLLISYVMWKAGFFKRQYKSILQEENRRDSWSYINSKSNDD
AP-2 complex subunit beta (Homo sapiens), sequence (P63010 whole entry, looked up, the tested form may be a part, one chain of several): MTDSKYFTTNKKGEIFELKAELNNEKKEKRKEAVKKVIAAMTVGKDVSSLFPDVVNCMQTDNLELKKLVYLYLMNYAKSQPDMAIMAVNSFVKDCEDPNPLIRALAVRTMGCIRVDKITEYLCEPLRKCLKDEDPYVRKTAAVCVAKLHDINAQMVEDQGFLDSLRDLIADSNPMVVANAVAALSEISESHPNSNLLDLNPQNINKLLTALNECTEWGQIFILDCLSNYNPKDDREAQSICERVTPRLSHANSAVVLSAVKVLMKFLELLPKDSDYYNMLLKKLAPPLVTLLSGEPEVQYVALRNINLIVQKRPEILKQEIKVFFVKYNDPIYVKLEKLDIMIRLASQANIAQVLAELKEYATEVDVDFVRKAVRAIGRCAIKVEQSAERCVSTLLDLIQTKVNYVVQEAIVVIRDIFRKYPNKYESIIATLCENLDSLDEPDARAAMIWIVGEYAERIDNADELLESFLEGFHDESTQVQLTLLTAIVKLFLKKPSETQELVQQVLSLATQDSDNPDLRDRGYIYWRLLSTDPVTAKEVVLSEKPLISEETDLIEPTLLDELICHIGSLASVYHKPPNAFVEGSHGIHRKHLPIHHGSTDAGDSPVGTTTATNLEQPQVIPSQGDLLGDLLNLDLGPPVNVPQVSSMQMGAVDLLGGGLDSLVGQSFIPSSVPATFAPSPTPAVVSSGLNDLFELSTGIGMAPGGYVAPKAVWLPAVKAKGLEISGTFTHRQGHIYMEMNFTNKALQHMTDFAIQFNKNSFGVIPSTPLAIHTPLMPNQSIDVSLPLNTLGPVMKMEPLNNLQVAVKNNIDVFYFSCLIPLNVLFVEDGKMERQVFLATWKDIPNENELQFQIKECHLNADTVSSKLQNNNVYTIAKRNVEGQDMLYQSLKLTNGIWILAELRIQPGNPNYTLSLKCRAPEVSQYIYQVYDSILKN

CC[C@]1(O)CC2CN(CCc3c([nH]c4ccccc34)[C@@](C(=O)OC)(c3cc4c(cc3OC)N(C=O)[C@H]3[C@@](O)(C(=O)OC)[C@H](OC(C)=O)[C@]5(CC)C=CCN6CC[C@]43[C@@H]65)C2)C1 (stereo partly specified)
active: inhibition [15] 112%
61.8%: double positive events [6]
inactive: percent of DMSO control GFP [1] 103% | GFP response vs DMSO [2] 98.5% | percent response of DMSO control [3] 101% | GFP response vs DMSO [4] 94% | GFP response, % of DMSO [5] 98.5% | vesicle binding response [6] 204% | inhibition [7] 48.7% | superoxide response (% of plate) [8] 93% | aptamer binding inhibition [9] 3% | response [10] 23.4% | inhibition [11] -4.62% | response [12] 6.03% | binding (% of control) [13] 97.2% | efflux inhibition (fraction of control) [14] 0.12 | differentiation response [16] 4%

COC(=O)C1=C(C)NC(C)=C([N+](=O)[O-])C1c1ccccc1C(F)(F)F (stereo unspecified)
58.2%: double positive events [6]
inactive: percent of DMSO control GFP [1] 101% | GFP response vs DMSO [2] 110% | percent response of DMSO control [3] 98.6% | GFP response vs DMSO [4] 97% | GFP response, % of DMSO [5] 105% | vesicle binding response [6] 160% | inhibition [7] 9.63% | superoxide response (% of plate) [8] 102% | aptamer binding inhibition [9] 0% | response [10] 4.56% | inhibition [11] -3.68% | response [12] 3.77% | binding (% of control) [13] 106% | efflux inhibition (fraction of control) [14] -0.3 | inhibition [15] 4% | differentiation response [16] -7.5%

O=C(Cc1ccccc1)NCC(=O)OCC(=O)c1ccccc1Cl
76.4%: double positive events [6]
inactive: percent of DMSO control GFP [1] 98.3% | GFP response vs DMSO [2] 112% | percent response of DMSO control [3] 107% | GFP response vs DMSO [4] 74.3% | GFP response, % of DMSO [5] 93.3% | vesicle binding response [6] 296% | inhibition [7] -2.27% | superoxide response (% of plate) [8] 92.9% | aptamer binding inhibition [9] 4% | response [10] -1.13% | inhibition [11] -4.1% | response [12] 3.49% | binding (% of control) [13] 106% | efflux inhibition (fraction of control) [14] -0.42 | inhibition [15] 17% | differentiation response [16] -0.82%

CC(C)COCC1CC2(CC(C)(c3csc(N)n3)OC2=O)C(=O)O1 (stereo unspecified)
inactive: percent of DMSO control GFP [1] 105% | GFP response vs DMSO [2] 97.2% | percent response of DMSO control [3] 102% | GFP response vs DMSO [4] 84.8% | GFP response, % of DMSO [5] 102% | vesicle binding response [6] 78.1% | inhibition [7] -9.79% | superoxide response (% of plate) [8] 93% | aptamer binding inhibition [9] 5% | response [10] -1.1% | inhibition [11] 0.87% | response [12] -4.21% | binding (% of control) [13] 94% | efflux inhibition (fraction of control) [14] 0.14 | inhibition [15] -16% | differentiation response [16] -4.64%
60.8%: double positive events [6]

CS(=O)(=O)c1cccc(C(=O)Oc2ccccc2)c1
inactive: percent of DMSO control GFP [1] 104% | GFP response vs DMSO [2] 97.2% | percent response of DMSO control [3] 106% | GFP response vs DMSO [4] 82.8% | GFP response, % of DMSO [5] 101% | vesicle binding response [6] 76.6% | inhibition [7] 9.92% | superoxide response (% of plate) [8] 99% | aptamer binding inhibition [9] 3% | response [10] -8.78% | inhibition [11] -4.57% | response [12] -0.27% | binding (% of control) [13] 100% | efflux inhibition (fraction of control) [14] -0.1 | inhibition [15] 3% | differentiation response [16] 10%
60.5%: double positive events [6]

O=C1C(Cc2c[nH]c3ccccc23)NC(=S)N1Cc1ccccc1 (stereo unspecified)
67.5%: double positive events [6]
inactive: percent of DMSO control GFP [1] 108% | GFP response vs DMSO [2] 102% | percent response of DMSO control [3] 104% | GFP response vs DMSO [4] 91.5% | GFP response, % of DMSO [5] 95.5% | vesicle binding response [6] 132% | inhibition [7] 8.29% | superoxide response (% of plate) [8] 104% | aptamer binding inhibition [9] 1% | response [10] 3.86% | inhibition [11] 2.2% | response [12] -1.19% | binding (% of control) [13] 94.9% | efflux inhibition (fraction of control) [14] 0 | inhibition [15] 8% | differentiation response [16] 7.13%

COc1cc(C(=O)OCCn2c(=O)c3c(ncn3CCN(C)C)n(C)c2=O)cc(OC)c1OC
62.6%: double positive events [6]
inactive: percent of DMSO control GFP [1] 106% | GFP response vs DMSO [2] 103% | percent response of DMSO control [3] 101% | GFP response vs DMSO [4] 112% | GFP response, % of DMSO [5] 117% | vesicle binding response [6] 156% | inhibition [7] 4.84% | superoxide response (% of plate) [8] 115% | aptamer binding inhibition [9] 6% | response [10] -24.2% | inhibition [11] -2.34% | response [12] -26.2% | binding (% of control) [13] 112% | efflux inhibition (fraction of control) [14] -0.13 | inhibition [15] 9% | differentiation response [16] -6.96%

CC(OC(=O)c1cc(=O)[nH]c2ccccc12)C(=O)c1ccccc1 (stereo unspecified)
58.9%: double positive events [6]
inactive: percent of DMSO control GFP [1] 99.6% | GFP response vs DMSO [2] 101% | percent response of DMSO control [3] 106% | GFP response vs DMSO [4] 107% | GFP response, % of DMSO [5] 105% | vesicle binding response [6] 174% | inhibition [7] -15.8% | superoxide response (% of plate) [8] 96.4% | aptamer binding inhibition [9] -2% | response [10] 1.78% | inhibition [11] -9.56% | response [12] 0.61% | binding (% of control) [13] 106% | efflux inhibition (fraction of control) [14] -0.61 | inhibition [15] 41% | differentiation response [16] -4.57%

— PubChem BioAssay
